CHX counter – counter-screen hit for Shiga toxin inhibitors, cycloheximide; cell reporter, cycloheximide protein synthesis inhibition counterscreen; actives 12% (n = 300,000); AID 2314; max response, %; in the data active = max response mostly above about 13%, no sharp cut-off; inactive = mostly below about 14%; note: read at 38.3 µM for the half of the compounds with a filed dose; 0% is about no effect
Shiga inhibitor – blocks Shiga toxin action in Vero cells; Vero cells, Shiga toxin protein synthesis inhibition reporter; inhibition, % at 38.7 µM; actives 9.2% (n = 290,000); AID 2315; in the data active = inhibition mostly above about 28%, no sharp cut-off; inactive = mostly below about 43%; note: 0% is about no effect
Pf growth 48h – P. falciparum growth inhibition at 48 hours (one generation); P. falciparum luciferase growth in erythrocytes, 48 h; Potency, µM (highest dose often 28.7 µM), inactives show at the top dose activity change, negative = inhibition, most hits filed as inhibitors; actives 5.9% (n = 310,000); AID 504832; note: potency is the fitted concentration of half-maximal effect; % is set by controls: 0 for no effect and ±100 for the full control effect
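In quantitative HTS format, infected erythrocytes bearing luciferase-reporter parasites were treated for a single generation at 37 C. Luminescence after adding detection reagent served as the growth measure.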
Pf growth 96h – inhibits malaria parasite growth, 96 h | P. falciparum luciferase reporter growth, 96 h | Potency, µM (top dose mostly 28.7 µM), for inactives: at the highest dose activity change, negative = inhibition, actives largely listed as inhibitors | AID 504834 | actives 6.9% (n = 320,000); note: potency is the fitted concentration of half-maximal effect; % is set by controls: 0 for no effect and ±100 for the full control effect
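Parasite growth measured via integrated firefly luciferase reporter in P. falciparum. Infected erythrocytes at 2% hematocrit, 0.05% parasitemia final were treated 96 hours at 37 C under 5% CO2, and luminescence was read.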
LmPK inhibitor – inhibitors of Leishmania mexicana pyruvate kinase | Q27686 | actives 0.37% (n = 290,000) | AID 1721 | purified LmPK, Kinase-Glo ATP luminescence, 1 h | Potency, µM (highest dose often 57.5 µM), for inactives: top-dose activity change, negative = inhibition, most hits filed as inhibitors; note: potency is the fitted concentration of half-maximal effect; % is set by controls: 0 for no effect and ±100 for the full control effect
Target sequence (Q27686 whole entry, looked up): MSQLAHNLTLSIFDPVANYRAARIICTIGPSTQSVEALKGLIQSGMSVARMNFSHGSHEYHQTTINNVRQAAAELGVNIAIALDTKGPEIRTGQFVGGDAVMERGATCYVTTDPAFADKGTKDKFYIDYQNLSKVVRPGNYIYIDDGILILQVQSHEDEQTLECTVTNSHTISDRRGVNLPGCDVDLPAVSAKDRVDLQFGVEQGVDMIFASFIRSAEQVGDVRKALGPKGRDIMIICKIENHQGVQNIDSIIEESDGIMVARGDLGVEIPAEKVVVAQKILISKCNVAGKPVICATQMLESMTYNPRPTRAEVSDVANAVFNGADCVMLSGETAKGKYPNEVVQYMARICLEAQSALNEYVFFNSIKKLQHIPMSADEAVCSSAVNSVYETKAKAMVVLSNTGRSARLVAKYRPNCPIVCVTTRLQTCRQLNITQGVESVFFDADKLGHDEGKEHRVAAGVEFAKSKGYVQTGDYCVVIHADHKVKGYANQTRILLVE
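Screened at intermediate enzyme activity to detect both inhibitors and activators: LmPK at 0.1 nM, with a 0.5 nM enzyme column as activation reference. PEP 0.5 mM, ADP 0.1 mM; ATP detected by luminescence after 1 h.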
Starred values were filed as active, the others as inactive; i = inactive; ? = inconclusive; . = no result given; [ ] = dose if it differs, or a comment. An excerpt weighted towards active compounds, which were near 22% of everything screened. Unless noted, calls come from the whole dose curve; as a rule, active = well fitted inhibition curve with a large enough effect; inconclusive = small, poorly fitted or top-dose-only effect, or another doubt; inactive = no such curve, though single readings can be large or run the other way.

SMILES	CHX counter	Shiga inhibitor	Pf growth 48h	Pf growth 96h	LmPK inhibitor
CC(=O)c1ccc(OCCCC(=O)OCC(=O)N2CCN(c3ccccc3)CC2)cc1	-2	-7	.	9.3µM*	3%
N#C/C(=C\c1ccc(OCc2cccc(C(=O)O)c2)cc1)C(=O)NCc1ccco1	52*	101*	185%	319%	0%
Cc1ccc(-c2nnc(SCC(=O)N/N=C/c3ccc(C)s3)n2-c2ccc(C)cc2)cc1	8	-10	5%	?	-3%
CCCCN(C)CCCNC(=O)C1CC(=O)N(Cc2ccc(OC)cc2)C1 (configuration not stated)	-4	11	19%	12µM*	-2%
Cn1nnnc1Sc1ncnc2scc(-c3cccc(S(C)(=O)=O)c3)c12	.	.	10µM*	?	.
CCS(=O)(=O)c1ccc2oc(Nc3ccccc3Br)nc2c1	35*	79*	296%	184%	16µM*
COc1cc(/C=N/NC(=O)c2cccc(NC(=O)c3ccccc3)c2)ccc1O	13	33*	-10%	13%	2%
CC(=O)C1=NN(c2ccc(Cl)cc2)C(c2ccc3c(c2)OCO3)N(C(C)=O)N1C (configuration not stated)	2	8	12µM*	12µM*	5%
O=C(COc1ccc(C(=S)N2CCOCC2)cc1Cl)Nc1ccccc1Cl	19*	52*	29%	13%	10%
CCn1nnnc1NC(=O)c1cccc(OC)c1	32*	83*	88%	3%	-3%
CCCc1n[nH]c2c1/C(=N/O)CC(c1ccccc1)C2 (configuration not stated)	12	19	?	?	2%
C[C@H](NC(=O)[C@@H]1Cc2ccccc2CN1)C(=O)NC1CCCC1	-1	-3	16%	22%	0%
C/C(CCc1ccccc1)=N\NC(=O)c1ccccc1	30*	90*	33%	22%	0%
Cc1cc(C(=O)Nc2ccc(F)cc2C)n(-c2ccccc2)n1	-2	38	-9%	1%	-1%
O=C(NC1CCCCC1)c1ccccc1-c1ccccc1	1	-3	7%	?	5%
O=C(N/N=C/c1ccncc1)c1cc2ccccc2cc1O	32*	31*	15%	?	0%
COc1cccc(OCC(O)CN2CCC(CN3C(=O)c4cccc5cccc(c45)C3=O)CC2)c1 (configuration not stated)	-5	13	?	?	15%
COC(=O)c1cn(NC(=O)c2ccc([N+](=O)[O-])cc2Cl)c(=O)c2ccccc12	9	-6	-10%	-15%	-1%
CC(OC(=O)CC1CCCC1)C(=O)Nc1ccc(S(N)(=O)=O)cc1 (configuration not stated)	.	.	4%	15%	.
C/C=C/C=C/C(=O)[C@@H]1[C@@H]([C@]2(C)OC(=O)C(C)=C2O)[C@H]2/C(=C(O)/C=C/C=C/C)C(=O)[C@]1(C)C(=O)C2(C)O (some centres not stated)	-5	1	-25%	7.4µM*	18%
CCC(=O)Nc1ccc(NC(=O)c2cccc(OC)c2)nc1	23*	24*	392%	-8%	?
CN(C)CCCN(C(=O)c1ccc2c(c1)OCCO2)c1nc2ccc(Cl)cc2s1	15*	36	10µM*	12µM*	-3%
O=C(Cn1c(=O)oc2ccccc21)N1CCOCC1	-5	10	6%	32%	4%
O=C(c1ccc(C(F)(F)F)cc1)C1CCCN(C(=O)CN2C(=O)CSC2=O)C1 (configuration not stated)	25*	53*	35%	20%	-5%
O=c1cc(-c2ccccc2[N+](=O)[O-])oc2ccccc12	6	4	-3%	0%	5%
SMILES	CHX counter	Shiga inhibitor	Pf growth 48h	Pf growth 96h	LmPK inhibitor
CCn1cc(C(=O)O)c(=O)c2ccc(C)nc21	-3	8	5%	5%	-6%
Cc1cc([N+](=O)[O-])nn1CCCC(=O)N1CCN(c2ccccc2)CC1	-4	6	9%	-4%	3%
CC1CCN(Cc2c(C(=O)O)nnn2-c2nonc2N)CC1	-1	4	19%	1.5µM*	4%
Cc1ccc(-n2nc3c(=O)n(CC(=O)NC4CCCCCC4)nc(C)c3c2C)cc1	5	-4	15%	13µM*	1%
COc1cccc(CC(=O)Nc2ccc3nc(C)sc3c2)c1	30*	11	13%	30%	-6%
O=C(Nc1ccc2c(c1)oc1ccccc12)c1ccc(Br)o1	28	56	.	-27%	1%
CCOC(=O)/C(=N\Nc1cc(Cl)ccc1Cl)N1CCN(CC)CC1	3	-10	?	3.3µM*	-2%
CC1CCN(C(=O)CSc2ccc(-c3ccc4c(c3)OCCO4)nn2)CC1	20*	35	30%	80%	-11%
O=c1[nH]n(-c2ccccc2)c(=O)c(Cl)c1Cl	1	-8	-14%	?	12%
Cc1noc(C)c1S(=O)(=O)N1CCCC1C(=O)O (configuration not stated)	-5	3	43%	-9%	0%
CCc1cc(=O)oc2cc3occ(C)c3cc12	-3	-4	5%	21%	0%
COc1ccccc1-c1cn[nH]c1-c1ccc(OCc2ccc(F)cc2)cc1O	-4	-20	13µM*	10µM*	7%
Cc1ccc(-c2cc(C(=O)N/N=C/c3ccc(Cl)cc3)n[nH]2)o1	3	3	-23%	?	6%
CSc1nnc(-c2sccc2OCc2ccc(C)cc2)n1C	-3	-5	?	?	1%
COc1ccccc1N=C1SC(C(=O)Nc2ccc(F)cc2)CC(=O)N1C (configuration not stated)	-3	0	10µM*	?	-1%
CCCCCCN(C(=O)CCCCCN1C(=O)NC(c2ccc(-c3ccccc3)cc2)C(C(=O)OCc2ccccc2)=C1C)C(C(=O)NCCCC)c1ccc(-c2ccccc2)cc1 (configuration not stated)	-6	-5	0.83µM*	0.26µM*	-1%
CCc1ccc(NC(=O)CSc2nnnn2C)cc1	56*	78*	141%	15%	-2%
COc1ccc(CNC(=O)Cc2cccs2)cc1	43*	61*	60%	?	-2%
Cn1ccnc1-c1ccc(-c2nccn2C)cc1	-2	-6	0%	0%	0%
Cc1cccc(-c2nsc(SCC(=O)Nc3nccs3)n2)c1	14	14	?	46%	6%
COc1ccccc1CCNC(=O)CNC(=O)Cc1cccc2ccccc12	-6	-4	-8%	1%	0%
Cn1cc(C2CC(c3ccccc3)=NN2C(=O)c2ccccc2)c2ccccc21 (configuration not stated)	22*	41	8.3µM*	8.3µM*	1%
Cc1ccc(NC(=O)C(C)C(=O)Nc2ccc(C)cc2)cc1	-4	-21	2%	?	4%[11.5 µM]
O=C(Cc1cccc2ccccc12)NCC(=O)N1CCN(Cc2cccc(C(F)(F)F)c2)CC1	.	.	-6%	-16%	.
OCCC1CN(Cc2cccc3c2OCO3)CCN1C1CCCC1 (configuration not stated)	0	-15	32%	?	-4%
O=C1CCCC/C1=C\Nc1ccc(C(=O)O)c(O)c1	17*	62*	58%	31%	-25%

Bioassay records (PubChem BioAssay)
